Measured values published in the supplement of paper PMC8728848.
About 410 targets per protein were measured; listed, in parts, are those with the strongest signals and a random draw of the rest.

Assays:
Assay in all cases: glycan array binding signal (z-score within array); higher = stronger binding
Conditions in all cases: glycan notation: IUPAC condensed, linker removed
[1] = target: GlcNAc(b1-3)Gal(b1-4)GlcNAc(b1-3)Gal(b1-4)GlcNAc(b1-3)Gal(b1-4)GlcNAc(b1-2)Man(a1-3)[GlcNAc(b1-3)Gal(b1-4)GlcNAc(b1-3)Gal(b1-4)GlcNAc(b1-3)Gal(b1-4)GlcNAc(b1-2)Man(a1-6)]Man(b1-4)GlcNAc(b1-4)[Fuc(a1-6)]GlcNAc
Procedure, shortened: (§1)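 Arrays were curated from the Consortium for Functional Glycomics database, 3228 in total, and kept only where the protein sequence was available. Binding is expressed as a within-array Z-score. This score was averaged across arrays of the same protein sequence at different concentrations or buffers and across linkers, and negative values can be read as non-binding.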

[2] = target: GlcNAc(b1-3)Gal(b1-4)GlcNAc(b1-3)Gal(b1-4)GlcNAc(b1-3)Gal(b1-4)GlcNAc(b1-3)Gal(b1-4)GlcNAc(b1-2)Man(a1-3)[GlcNAc(b1-3)Gal(b1-4)GlcNAc(b1-3)Gal(b1-4)GlcNAc(b1-3)Gal(b1-4)GlcNAc(b1-3)Gal(b1-4)GlcNAc(b1-2)Man(a1-6)]Man(b1-4)GlcNAc(b1-4)GlcNAc
Procedure, shortened: as §1

[3] = target: GlcNAc(b1-3)Gal(b1-4)GlcNAc(b1-3)Gal(b1-4)GlcNAc(b1-3)GalNAc
Procedure, shortened: as §1

[4] = target: Man(a1-2)Man(a1-2)Man(a1-6)[Man(a1-3)]Man
Procedure, shortened: as §1

Man(a1-2)Man(a1-3)Man = target: Man(a1-2)Man(a1-3)Man
Procedure, shortened: as §1

[5] = target: Man(a1-2)Man(a1-3)[Man(a1-2)Man(a1-6)]Man
Procedure, shortened: as §1

[6] = target: Man(a1-2)Man(a1-3)[Man(a1-2)Man(a1-6)]Man(a1-6)[Man(a1-2)Man(a1-2)Man(a1-3)]Man
Procedure, shortened: as §1

[7] = target: Man(a1-2)Man(a1-3)[Man(a1-2)Man(a1-6)]Man(a1-6)[Man(a1-2)Man(a1-2)Man(a1-3)]Man(b1-4)GlcNAc(b1-4)GlcNAc
Procedure, shortened: as §1

[8] = target: Man(a1-2)Man(a1-3)[Man(a1-6)]Man(a1-6)[Man(a1-2)Man(a1-3)]Man(b1-4)GlcNAc(b1-4)GlcNAc
Procedure, shortened: as §1

[9] = target: Man(a1-2)Man(a1-6)[Man(a1-3)]Man(a1-6)[Man(a1-2)Man(a1-2)Man(a1-3)]Man
Procedure, shortened: as §1

[10] = target: Man(a1-2)Man(a1-6)[Man(a1-3)]Man(a1-6)[Man(a1-2)Man(a1-2)Man(a1-3)]Man(b1-4)GlcNAc(b1-4)GlcNAc
Procedure, shortened: as §1

[11] = target: Man(a1-3)[Man(a1-6)]Man(a1-6)[Man(a1-2)Man(a1-3)]Man(b1-4)GlcNAc(b1-4)GlcNAc
Procedure, shortened: as §1

[12] = target: Man(a1-3)[Man(a1-6)]Man(b1-4)GlcNAc(b1-4)GlcNAc
Procedure, shortened: as §1

[13] = target: Man(a1-3)[Man(a1-6)]Man(b1-4)GlcNAc(b1-4)[Fuc(a1-6)]GlcNAc
Procedure, shortened: as §1

[14] = target: Neu5Ac(a2-3)Gal(b1-3)GalNAc6S
Procedure, shortened: as §1

[15] = target: Neu5Ac(a2-3)Gal(b1-3)GlcNAc(b1-6)GalNAc
Procedure, shortened: as §1

[16] = target: Neu5Ac(a2-3)Gal(b1-3)[GlcNAc(b1-6)]GalNAc
Procedure, shortened: as §1

[17] = target: Neu5Ac(a2-3)Gal(b1-3)]Neu5Ac(a2-3)Gal(b1-4)]GlcNAc
Procedure, shortened: as §1

[18] = target: Neu5Ac(a2-3)Gal(b1-4)GlcNAc(b1-2)[Neu5Ac(a2-3)Gal(b1-4)GlcNAc(b1-4)]Man(a1-3)[GlcNAc(b1-4)][Neu5Ac(a2-3)Gal(b1-4)GlcNAc(b1-4)Man(a1-6)]Man(b1-4)GlcNAc(b1-4)GlcNAc
Procedure, shortened: as §1

[19] = target: Neu5Ac(a2-3)Gal(b1-4)GlcNAc(b1-3)Gal(b1-4)GlcNAc(b1-2)Man(a1-3)[Neu5Ac(a2-3)Gal(b1-4)GlcNAc(b1-3)Gal(b1-4)GlcNAc(b1-2)Man(a1-6)]Man(b1-4)GlcNAc(b1-4)GlcNAc
Procedure, shortened: as §1

[20] = target: Neu5Ac(a2-3)[GalNAc(b1-4)]Gal(b1-4)Glc
Procedure, shortened: as §1

[21] = target: Neu5Ac(a2-3)[GalNAc(b1-4)]Gal(b1-4)GlcNAc
Procedure, shortened: as §1

[22] = target: Neu5Ac(a2-6)Gal(b1-4)GlcNAc(b1-2)Man(a1-6)[Man(a1-3)]Man(b1-4)GlcNAc(b1-4)GlcNAc
Procedure, shortened: as §1

[23] = target: Neu5Ac(a2-6)Gal(b1-4)GlcNAc(b1-3)Gal(b1-4)GlcNAc
Procedure, shortened: as §1

[24] = target: Neu5Ac(a2-6)Gal(b1-4)GlcNAc(b1-3)Gal(b1-4)GlcNAc(b1-3)GalNAc
Procedure, shortened: as §1

[25] = target: Neu5Ac(a2-6)Gal(b1-4)GlcNAc(b1-3)Gal(b1-4)GlcNAc(b1-3)[Neu5Ac(a2-6)Gal(b1-4)GlcNAc(b1-3)Gal(b1-4)GlcNAc(b1-6)]GalNAc
Procedure, shortened: as §1

Neu5Ac(a2-6)GalNAc = target: Neu5Ac(a2-6)GalNAc
Procedure, shortened: as §1

[26] = target: Neu5Ac(a2-6)GalNAc(b1-4)GlcNAc
Procedure, shortened: as §1

[27] = target: Neu5Ac(a2-8)Neu5Ac(a2-3)Gal(b1-3)GalNAc(b1-4)[Neu5Ac(a2-3)]Gal(b1-4)Glc
Procedure, shortened: as §1

[28] = target: Neu5Ac(a2-8)Neu5Ac(a2-8)Neu5Ac(a2-3)Gal(b1-4)Glc
Procedure, shortened: as §1

Neu5Gc(a2-3)Gal(b1-4)Glc = target: Neu5Gc(a2-3)Gal(b1-4)Glc
Procedure, shortened: as §1

B1: Banana lectin (Musa acuminata) (protein)
chain: MNGAIKVGAWGGNGGSAFDMGPAYRIISVKIFSGDVVDGVDVTFTYYGKTETRHYGGSGGTPHEIVLQEGEYLVGMAGEVANYHGAVVLGKLGFSTNKKAYGPFGNTGGTPFSLPIAAGKISGFFGRGGKFLDAIGVYLEPLEHHHHHH
- glycan array binding signal (z-score) [1]: -0.122
- glycan array binding signal (z-score) [2]: -0.165
- glycan array binding signal (z-score) [3]: -0.184
- glycan array binding signal (z-score) [4]: 6.19
- glycan array binding signal (z-score) (Man(a1-2)Man(a1-3)Man): 2.25
- glycan array binding signal (z-score) [5]: 4.51
- glycan array binding signal (z-score) [6]: 5.96
- glycan array binding signal (z-score) [7]: 2.62
- glycan array binding signal (z-score) [8]: 8.11
- glycan array binding signal (z-score) [9]: 3.34
- glycan array binding signal (z-score) [10]: 6.29
- glycan array binding signal (z-score) [11]: 13.1
- glycan array binding signal (z-score) [12]: 4.01
- glycan array binding signal (z-score) [13]: 2.88
- glycan array binding signal (z-score) [14]: -0.237
- glycan array binding signal (z-score) [15]: -0.288
- glycan array binding signal (z-score) [16]: -0.214
- glycan array binding signal (z-score) [17]: -0.223
- glycan array binding signal (z-score) [18]: -0.225
- glycan array binding signal (z-score) [19]: -0.167
- glycan array binding signal (z-score) [20]: -0.132
- glycan array binding signal (z-score) [21]: -0.169
- glycan array binding signal (z-score) [22]: 3.56
- glycan array binding signal (z-score) [23]: -0.226
- glycan array binding signal (z-score) [24]: -0.223
- glycan array binding signal (z-score) [25]: -0.161
- glycan array binding signal (z-score) (Neu5Ac(a2-6)GalNAc): -0.204
- glycan array binding signal (z-score) [26]: -0.221
- glycan array binding signal (z-score) [27]: -0.192
- glycan array binding signal (z-score) [28]: -0.139
- glycan array binding signal (z-score) (Neu5Gc(a2-3)Gal(b1-4)Glc): -0.209
